This is a sample that favours compounds with a hit; in the whole collection about 2.2% have one here.
CHRM1 agonist: activates human CHRM1 receptor. P11229. CHO-K1 hM1, Fluo-8 calcium fluorescence, agonist mode; 0% DMSO, 100% acetylcholine EC100. activation, % at 3 µM. 360,000 tested, 0.33% active;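 active = activation above the run's mean compound activation plus 3 SD, cut at about 16% in these data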;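 also: peak over basal fluorescence ratio within a 140 s kinetic read after compound addition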
M1 antag: antagonists of human M1 muscarinic receptor; CHO-K1 hM1, Fluo-8 calcium fluorescence, ACh EC80 antagonist; inhibition, % at 3 µM; 360,000 tested, 1.3% active; AID 588852;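 active = percent inhibition above its own plate's cutoff, namely the mean of that plate's compound wells plus 3 SD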;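 also: peak over basal fluorescence ratio during 140 s after agonist addition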
M4 antag: CHRM4 antagonism in calcium assay; inhibition, % at 3 µM; CHO-hM4 cells, ACh EC80, Fluo-8 calcium fluorescence; 360,000 tested, 0.73% active; AID 624125;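 active = inhibition above its plate's cutoff, the mean inhibition of sample wells plus 3 SD, cut at about 27% in these data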
Target sequence (P08173 whole entry, looked up): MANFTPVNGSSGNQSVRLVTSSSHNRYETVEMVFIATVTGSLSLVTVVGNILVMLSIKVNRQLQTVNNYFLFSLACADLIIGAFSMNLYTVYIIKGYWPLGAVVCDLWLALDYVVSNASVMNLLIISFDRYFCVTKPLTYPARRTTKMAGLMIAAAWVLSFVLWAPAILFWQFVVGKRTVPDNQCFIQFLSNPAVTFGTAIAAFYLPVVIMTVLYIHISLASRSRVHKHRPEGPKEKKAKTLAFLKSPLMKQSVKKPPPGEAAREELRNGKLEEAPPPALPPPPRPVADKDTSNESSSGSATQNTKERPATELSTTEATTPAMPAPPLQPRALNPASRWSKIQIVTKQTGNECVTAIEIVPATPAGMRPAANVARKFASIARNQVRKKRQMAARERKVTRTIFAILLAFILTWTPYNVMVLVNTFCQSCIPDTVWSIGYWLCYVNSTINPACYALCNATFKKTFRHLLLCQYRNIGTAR
CHRM4 PAM: CHRM4 positive allosteric modulation. P08173. CHO-K1 hM4/Gqi5, Fluo-8 calcium fluorescence, ACh EC20; 0% = ACh EC20, 100% = maximal ACh. activation, % at 3 µM. 360,000 tested, 0.4% active. AID 624126;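 active = activation above its plate's cutoff, the mean activation of sample wells plus 3 SD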
CHRM1 PAM: positive allosteric modulators of human M1 muscarinic receptor; activation, % at 3 µM; AID 588819; CHO-K1 hM1, Fluo-8 calcium fluorescence, ACh EC20; 0% = ACh EC20, 100% = maximal ACh; 360,000 tested, 0.088% active; in the data active = activation above about 19%, passing the limit was not always enough
M4 ag: agonists of human muscarinic M4 receptor (CHRM4). P08173. CHO-K1 hM4/Gqi5, Fluo-8 calcium fluorescence; vehicle 0%, full acetylcholine response 100%. activation, % at 3 µM. 360,000 tested, 0.14% active. AID 624127;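 active = activation above the run mean over all test wells plus 3 SD, cut at about 32% in these data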;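 also: peak over basal fluorescence ratio per well then scaled between controls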
Hits are given with their value; n = inactive; x = not tested or not shown.

SMILES | CHRM1 agonist | M1 antag | M4 antag | CHRM4 PAM | CHRM1 PAM | M4 ag
COc1ccc(C(=O)/C=C/C(=O)N(CC(=O)NC2CCCCC2)CC2CCCO2)c(O)c1 (configuration not stated) | n | n | 29 | n | n | n
CCSC1=NSC2=NC(=O)/C(=C\c3coc4ccccc4c3=O)C(=N)N12 | 87 | 61 | 38 | n | n | 63
C#CC[N+](C)(C)CCCCCCCCCCCC | n | 56.1 | 52.9 | n | n | n
COc1ccc(CCNC(=O)c2ccccc2NC(=O)CN2CCN(c3ccccc3O)CC2)cc1 | n | 28.3 | n | n | n | n
CCOc1ccccc1OCCCC(=O)NNC(=O)c1nn(C)c(=O)c2ccccc12 | n | n | n | n | n | n
COc1ccc(CCN2C(=O)c3ccccc3C2(O)c2ncc[nH]2)cc1OC (configuration not stated) | n | n | n | n | n | n
COc1ccc(CNC(=O)CN(C2CCCCC2)S(C)(=O)=O)cc1 | n | n | n | 26 | n | n
Cc1cc(C)n(CC(O)Cn2c3ccccc3c3ccccc32)n1 (configuration not stated) | n | n | n | n | n | n
Cc1ccccc1C(=O)NC1CC2CCCC(C1)N2Cc1ccc(Cl)cc1 (configuration not stated) | n | 54 | n | n | n | n
COc1ccc(-c2noc(CCCC(=O)N3CCN(c4cc(C)ccc4C)CC3)n2)cc1 | n | n | n | n | n | n
[N-]=[N+]=NC(c1ccccc1)C(NC(=O)c1cc(C(F)(F)F)cc(C(F)(F)F)c1)c1ccccc1 (configuration not stated) | x | x | 31 | n | x | n
CCOC(=O)CSc1nc2c(cnn2-c2ccc(Cl)cc2)c(=O)[nH]1 | n | n | n | n | n | n
Cc1cc(OCC(=O)NCc2ccccn2)cc(C)c1Br | n | n | n | n | n | n
O=C(c1ccccc1)c1ccc(OCCOCCN2CCN(Cc3ccccc3)CC2)cc1 | n | 87.3 | n | n | n | n
CCC(=O)N/N=C/c1ccc(-c2ccc([N+](=O)[O-])cc2)o1 | n | n | n | n | n | n
CCN(CC(=O)Nc1cc(Cl)ccc1C)C(=O)C1CCN(c2ncnc3sc(C)c(C)c23)CC1 | n | 37 | n | n | n | n
CCCCCCC1NC(C(=O)O)CS1 (configuration not stated) | n | n | n | 18.0 | n | n
O=C(c1cccc(Br)c1)N1CCN(c2ccccn2)CC1 | n | n | n | n | n | n
C/C(CC(=O)Nc1ccc(Cl)c(C(F)(F)F)c1)=N\NC(=O)c1ccccc1O | n | n | n | n | n | n
CCn1c(=O)c(C(=O)NNC(=O)c2ccccc2F)c(O)c2ccccc21 | n | n | n | n | n | n
COc1ccccc1/C=C1\SC(=S)N(NS(=O)(=O)c2ccc(C)cc2)C1=O | n | n | n | n | n | n
CCOC(=O)CSc1nc2c(cnn2-c2ccc(C)cc2)c(=O)[nH]1 | n | n | n | 19.1 | n | n
OC(c1cc(C(F)(F)F)nc2c(C(F)(F)F)cccc12)C1CCCCN1 (configuration not stated) | n | n | n | n | n | n
O=C(C1CCCCC1)N1CCN=C1SCc1cccc([N+](=O)[O-])c1 | n | n | 31.6 | n | n | n
Cc1ccccc1C(=O)Nc1nnc(CC(=O)N/N=C/c2ccco2)s1 | n | n | n | n | n | n
CC(C)C[C@@H](NC(=O)C1CCC(CNC(=O)[C@H](Cc2ccccc2)NC(=O)OC(C)(C)C)CC1)C(=O)O (some centres not stated) | n | n | n | n | n | n
Cc1ccc(S(=O)(=O)N(C)Cc2cc3cc(C)ccc3[nH]c2=O)cc1 | n | n | n | n | n | n
O=[N+]([O-])c1cc([N+](=O)[O-])c(Oc2ccc(F)cc2F)cc1NN1CCCCC1 | n | n | n | 27 | n | n
CC1CN(c2nc3c(c(=O)n(C)c(=O)n3C)n2Cc2c(Cl)cccc2Cl)CC(C)O1 (configuration not stated) | n | n | n | n | n | n
